What follows are sequences tested on VDR:RXRa (NR concentration 270 nM, RXRa partner concentration 90 nM) (assay: PBM binding z-score (relative to random genomic background probes); higher = stronger binding; sequences stand for … in GC…GCGATTGACAGCGTAGAATGAAGG).
Description: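 Protein-binding microarray (Agilent 4x180K custom design, double-stranded 60-nt probes: 5' GC cap, 34-nt variable region, 24-nt constant primer region; full probe sequence given). Purified or IVT nuclear receptor:RXRα heterodimers (3:1 NR:RXRα, mostly 270:90 nM) or homodimers were incubated for 1 h in PBS with 2% milk and no ligand, then detected with Alexa488 antibodies. Fluorescence from o1-orientation probes (~5 replicates averaged) was converted to z-scores against 500 random hg19 background probes. Variable regions are seed direct-repeat (DR0–DR5) sites, all their single-nucleotide variants and half-site ablations.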
Work on CCTTACGGGTCACTGATAGGTTATAGCATTTGGA yielded a PBM binding z-score of 3.6.
In the case of CAAATTAGGTCAAAGGTCAAAGTCGAGCCAACCA, the PBM binding z-score is reported as 6.81.
TCATATAGGTAAATGCTAGGTTAAAGTCCGATCT was tested, and the PBM binding z-score was 1.33.
With TCATATAGGTAAAGGTGAAAATCGAACGATATGA the PBM binding z-score was 0.688.
In the case of GCATATAGGTAATACAAGTTGAAAGTCCGATTGT, the PBM binding z-score is reported as 0.409.
In the case of TTAACAAGGTGAGCTGAGGTCGTTGATCCAACTC, the PBM binding z-score is reported as 4.08.
Work on ATATGTAGGATAAGGGTCATTCAGGTTGGTTCGC yielded a PBM binding z-score of 5.49.
Sequence ATATCTAGGTTACATCCGGGTCATTCAGGCTATG has a PBM binding z-score of 4.23.
In the case of TGTCATAGTTCAAAGGTAACGTAAGTATCCACAC, the PBM binding z-score is reported as 2.96.
Work on CAAACTAGGTCACCCGAAGGTCAAAGTCCGCATG yielded a PBM binding z-score of 5.75.
For CTACCAAGGTAAACAAGGTCGTTGATTACTATTC, the PBM binding z-score was 4.73.
GCAGACAGGTGAAACGCAGGTTACTCAGGGTGGC gave a PBM binding z-score of -0.128.
Work on CGCCCAAGGTCATAGGAGGTCAGTGAAGACAGAT yielded a PBM binding z-score of 6.21.
CCTCACGGGTCACTCCAGGTTATAGCATCGGAGT showed a PBM binding z-score of 4.07.
With ACAAGTTGGTCAGCTGAGGTCACACACAATTCGG the PBM binding z-score was 4.66.
ATCTCTATGTAAGACTCAGTTCAGTGAAGAACGC gave a PBM binding z-score of 0.971.
For GCATATAGGTAATACAAGATGAAAGTCCGATTGT, the PBM binding z-score was -0.0142.
Work on ACAGACAGGTGATGAAGGTAACTCCGGCTATCAT yielded a PBM binding z-score of 0.125.
ATCGAAAGGTCGAAGGGGAGTATACCCACCCGAA gave a PBM binding z-score of 2.67.
Sequence GGACCGAGGGCAAAGTTGATAGCATCTGTCGACG has a PBM binding z-score of 0.837.
GGAATGAGGGCATTCGAGTTGATAGCATGGCGAT showed a PBM binding z-score of 3.45.
Work on CCTCGGAGGACAACAGGAGGTCAGACCTGCCAGA yielded a PBM binding z-score of 1.95.
GTACCAAGGTGAATCGGTCGTTGATGAGTAGGCG was tested, and the PBM binding z-score was -0.122.
Work on CCTACTGGGCCACGAAATGTCATTGATTCAGTGA yielded a PBM binding z-score of -0.452.
TCGATTAGGTTACCAATGGGGCATTCAGCTTTCT gave a PBM binding z-score of 0.441.
TCTGCTAGGTCAGTTGGTCAGCTGACGAGCTGCC gave a PBM binding z-score of -0.0967.
ATCTCTAGGTAACTAGTTCAGTGAAAGAGAGGAC showed a PBM binding z-score of 0.369.
ACTGGCAGGCCAAGGGTCACTCAAGATTAGTCCG showed a PBM binding z-score of 2.69.
GCGACAGGGGCAAAGCAGGTTACCATAAGGTTGG was tested, and the PBM binding z-score was 0.898.
With CCTACTGGACCAAAAAGGTCATTGATGCCGATAA the PBM binding z-score was 4.77.
CGTCCAAGGTCAGCGAGGTCAGTGAATGCCGAGT showed a PBM binding z-score of 7.6.
ACTATTACTTGAGACGAGGGCAACCGATAGGTTG was tested, and the PBM binding z-score was 0.736.
GATACAGGGTCAAGGCCAGAGCACGCGTATTGAT gave a PBM binding z-score of 4.21.
Work on ATCTCTAGTTAAAAGTTCAGTGAATCCCGAGGAT yielded a PBM binding z-score of 1.29.
Work on GCTGCTAGGTCAACTGTTGGTCAGCTAAAGCTCG yielded a PBM binding z-score of 1.39.
With ATCGAAAGGACGACGAGGTGAGTATACACCGTTT the PBM binding z-score was 0.0992.
GCTGCTAGGTCAGGTTGGTCAGCTTACGGGTACG showed a PBM binding z-score of 0.539.
Sequence CAGCCTAGGTCAGGGACAGTATAGGAGGAACGTT has a PBM binding z-score of 0.484.
Work on CGTCCAAGGTCTATGCTAGGTCAGTGAAAGCATT yielded a PBM binding z-score of 0.278.
Sequence TAGCCTAGGTCAGACCGGGCCAGTATACGCTATA has a PBM binding z-score of 0.854.
